{
  "source": "PubChem BioAssay (Tox21)",
  "note": "The source made the active and inactive calls. Calls follow the shape of the dose curve; as a rule, active = well fitted curve in the direction sought with a large enough effect in the repeat runs; inconclusive = weak or mixed curves; inactive = flat fitted curve, though single readings scatter.",
  "data": [
    {"experiment": "qHTS assay to test for compound auto fluorescence at 590 nm (red) in HEK293 cells (AID 720679)", "details": "red autofluorescence 540/590 nm; series mostly up to 91.3 µM", "from_the_text": "National Center for Advancing Translational Sciences [NCATS]\nNIH Chemical Genomics Center [NCGC]\nU.S. Environmental Protection Agency [EPA]\nNational Institutes of Environmental Health Sciences [NIEHS]\nNational Toxicology Program [NTP]\nU.S. Food and Drug Administration [FDA]\nCompound auto fluorescence often interferes with screening of the compound library against various biological targets and signaling pathways. Some of these compounds may have fluorophoric properties. Such properties may interfere with the assay outputs resulting in false positives and/or negatives. To decrease such complications and ensure the compound activities are relevant in terms of biological response, the Tox21 10K compound library was screened for auto fluorescence.\nFrom the fluorophores used as reporter signals in our screening assays, the auto fluorescence equivalencies of compounds against three fluorophores have been evaluated: Triamterene, Fluorescein and Rose Bengal sodium for blue, green and red fluorescence, respectively. The fluorescence intensities were measured using Excitation/Emission wavelengths at 405/460nm, 485/535nm and 540/590nm for blue, green and red labels, respectively. This assay includes the red fluorescence data.\nTox21 Assay Protocol Summary:\n2,000 HEK293 cells in 5 uL of culture medium containing 10% dialyzed FBS per well were dispensed into black wall/clear bottom 1536-well plates using a Multidrop Combi Dispenser (Thermo Scientific). The assay plates were incubated for 4-5 hr at 37C to allow cell attachment to the well bottom, followed by the transfer of 23 nL compound or DMSO vehicle by a pintool work station (Kalypsys, San Diego, CA). After the assay plates were incubated overnight at 37C and 5% CO2, fluorescence intensities in the assay plates were measured by an Envision (PerkinElmer, Shelton, CT) plate reader using three labels for measuring blue, green and red fluorescence at […] 460, 535 and 590nm respectively.", "values": [
      {"compound": "CC(C)NC(C)C", "outcome": "inactive"},
      {"compound": "O=P(O)(O)CCCl", "outcome": "inactive"},
      {"compound": "Oc1cc(Cl)c(Cl)cc1Cl", "outcome": "inactive"},
      {"compound": "NCc1cccnc1", "outcome": "inactive"},
      {"compound": "C=CCc1ccc2c(c1)OCO2", "outcome": "inactive"},
      {"compound": "CCC(C)c1ccc(O)cc1", "note": "(stereo not given)", "outcome": "inactive"},
      {"compound": "CN(C)c1ccc(C(=O)c2ccc(N(C)C)cc2)cc1", "outcome": "inactive"},
      {"compound": "CC(C)(OOC(C)(C)c1ccccc1)c1ccccc1", "outcome": "inactive"},
      {"compound": "CCC(C)(C)c1ccc(O)cc1", "outcome": "inactive"},
      {"compound": "c1ccc(P(c2ccccc2)c2ccccc2)cc1", "outcome": "inactive"},
      {"compound": "CCC(C)(c1ccc(O)cc1)c1ccc(O)cc1", "outcome": "inactive"},
      {"compound": "C=CC(=O)OCCO", "outcome": "inactive"},
      {"compound": "C#CCOS(=O)OC1CCCCC1Oc1ccc(C(C)(C)C)cc1", "note": "(stereo not given)", "outcome": "inactive"},
      {"compound": "CCCCC(CC)COC(=O)Cl", "note": "(stereo not given)", "outcome": "inactive"},
      {"compound": "CNC(=O)N(C)c1nnc(C(C)(C)C)s1", "outcome": "inactive"},
      {"compound": "CNC(=O)Oc1cccc2c1OC(C)(C)O2", "outcome": "inactive"},
      {"compound": "CCCCN(CC)c1c([N+](=O)[O-])cc(C(F)(F)F)cc1[N+](=O)[O-]", "outcome": "inactive"},
      {"compound": "Oc1cc(Cl)ccc1Oc1ccc(Cl)cc1Cl", "outcome": "inactive"},
      {"compound": "CCCCCCOC(=O)c1ccccc1C(=O)OCCCCCC", "outcome": "inactive"},
      {"compound": "Cc1ccc(OP(=O)(Oc2ccc(C)cc2)Oc2ccc(C)cc2)cc1", "outcome": "inactive"},
      {"compound": "c1ccc(-c2cccc(-c3ccccc3)c2)cc1", "outcome": "inactive"},
      {"compound": "CC(C)(c1cc(Cl)c(O)c(Cl)c1)c1cc(Cl)c(O)c(Cl)c1", "outcome": "inactive"},
      {"compound": "CC(C)(C)c1ccccc1O", "outcome": "inactive"},
      {"compound": "N#Cc1cc(Br)c(O)c(Br)c1", "outcome": "inactive"},
      {"compound": "CCCCN(CCCC)N=O", "outcome": "inactive"},
      {"compound": "CCN(CC)C(=O)/C(Cl)=C(\\C)OP(=O)(OC)OC", "outcome": "inactive"},
      {"compound": "CCOC(=O)C(C)OC(=O)c1cc(Oc2ccc(C(F)(F)F)cc2Cl)ccc1[N+](=O)[O-]", "note": "(stereo not given)", "outcome": "inactive"},
      {"compound": "CCC(C)c1cc([N+](=O)[O-])cc([N+](=O)[O-])c1O", "note": "(stereo not given)", "outcome": "inactive"},
      {"compound": "CCc1cccc(CC)c1N(COC)C(=O)CCl", "outcome": "inactive"},
      {"compound": "CCCCNC(=O)n1c(NC(=O)OC)nc2ccccc21", "outcome": "inactive"},
      {"compound": "ClC1C(Cl)C(Cl)C(Cl)C(Cl)C1Cl", "note": "(stereo not given)", "outcome": "inactive"},
      {"compound": "Nn1cnnc1", "outcome": "inactive"},
      {"compound": "CCOc1cc(Oc2ccc(C(F)(F)F)cc2Cl)ccc1[N+](=O)[O-]", "outcome": "inactive"},
      {"compound": "CCCCCCCCCCCOC(=O)c1ccccc1C(=O)OCCCCCCCCCCC", "outcome": "inactive"},
      {"compound": "Oc1cc(Cl)ccc1Cl", "outcome": "inactive"},
      {"compound": "O=[N+]([O-])c1c(Cl)c(Cl)c(Cl)c(Cl)c1Cl", "outcome": "inactive"},
      {"compound": "CCCCOCCOP(=O)(OCCOCCCC)OCCOCCCC", "outcome": "inactive"},
      {"compound": "C=C(C)[C@H]1Cc2c(ccc3c2O[C@@H]2COc4cc(OC)c(OC)cc4[C@@H]2C3=O)O1", "outcome": "inactive"},
      {"compound": "Cc1ccc2c(c1N)C(=O)c1ccccc1C2=O", "outcome": "inactive"},
      {"compound": "CC(C)Oc1cc(-n2nc(C(C)(C)C)oc2=O)c(Cl)cc1Cl", "outcome": "inactive"}
    ]}
  ]
}
